PubChem BioAssay (Tox21)
Values joined by “and” are separate entries in the source; they are usually repeats but may differ in a detail not shown here. Identical values can stand only once. Values without a mark were called inactive. Results filed as inconclusive are left out. A call without a number means that no potency is given here. Active and inactive are the calls of the source. Unless noted, the call rests on the fitted dose curve; in most records, active means well fitted curve in the direction sought with a large enough effect in the repeat runs; inconclusive means weak or mixed curves; inactive means no such curve, though single readings can be large; an effect the other way counts as inactive or inconclusive.

Tests used:
[1] = Caspase-3/7 induction in HepG2 cells by small molecules, qHTS assay (AID 1346978); further: nearly all actives have a fitted effect of over 15% in size
Outline: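 Caspase-3/7 induction was measured by Caspase-Glo 3/7 luminescence (30 min, room temperature) after a 17 hr compound exposure of wild-type HepG2 cells seeded at 2,000 per well and pre-incubated 5 hr.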

[2] = Caspase-3/7 induction in CHO-K1 cells by small molecules, qHTS cell viability counter screen (AID 1346979); further: nearly all actives have a fitted effect of over 35% in size; further: potency means the concentration at half of the fitted maximal effect
Outline: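 Cells (CHO-K1, wild type) are plated at 1,500 per well and incubated 5hr. Test compounds in DMSO are then pinned in, followed by 16hr at 37C and 5% CO2. Viability is read by CellTiter-Fluor fluorescence after 1hr.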

[3] = Caspase-3/7 induction in CHO-K1 cells by small molecules, qHTS assay (AID 1346980); further: nearly all actives have a fitted effect of over 15% in size
Outline: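 Luminescent Caspase-Glo 3/7 read (30min, room temperature) quantified apoptosis induction. Cells were wild-type CHO-K1, treated with compound for 17hr at 37 C and 5% CO2.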

[4] = Caspase-3/7 induction in HepG2 cells by small molecules, qHTS cell viability counter screen (AID 1346981); further: nearly all actives have a fitted effect of over 30% in size; further: potency means the concentration at half of the fitted maximal effect
Outline: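 Treatment of HepG2 cells with DMSO-delivered compounds ran 16 hr at 37 C following a 5-hr pre-incubation of 2,000 cells/well. CellTiter-Fluor fluorescence, read after 1 hr, served as the viability measure in a qHTS format.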

[5] = molecular target: Acetylcholinesterase (Homo sapiens) (UniProt P22303); assay: Acetylcholinesterase (AChE) small molecule antagonists: colormetric cell-based qHTS assay (AID 1347395; calls by dose curve; further: nearly all actives have a fitted effect of over 30% in size)
Outline: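 Colorimetric read-out: DTNB detects thiocholine released when cellular AChE in SH-SY5Y cells hydrolyses acetylthiocholine. Cells attached overnight, received compound for 30 min at 37 C, then substrate mix for 90 min at 37 C.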

[6] = molecular target: Acetylcholinesterase (Homo sapiens) (UniProt P22303); assay: Acetylcholinesterase (AChE) small molecule antagonists: fluorescence cell-based qHTS assay (AID 1347398; calls by dose curve; further: nearly all actives have a fitted effect of over 50% in size); details: Potency: AChE activity; outcome: AChE activity
Outline: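 Homogeneous quantitative HTS format. SH-SY5Y cells seeded at 2,000 per well settle overnight at 37 C. Compound pretreatment runs 30 min (37 C, 5% CO2); substrate/probe mix then reacts 40 min at RT before reading 490/520 nm.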

[7] = molecular target: Acetylcholinesterase (Homo sapiens) (UniProt P22303); assay: Acetylcholinesterase (AChE) small molecule antagonists: enzyme-based qHTS assay with human liver microsomes (AID 1347399; calls by dose curve; further: nearly all actives have a fitted effect of over 60% in size); details: Potency: qHTS inhibition; outcome: qHTS inhibition
Outline: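 Recombinant human AChE (50 mU/mL in the enzyme mix) and human liver microsomes (0.25 mg/mL final) were preincubated with compound and NADPH (0.25 mg/mL final) for 30 min at 37 C. Acetylthiocholine/DTNB was then added; thiocholine was read colorimetrically after 10 min at room temperature.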

[8] = molecular target: Cytochrome P450 2C19 (Homo sapiens) (UniProt P33261); assay: Cytochrome P450 Family 2 Subfamily C Member 19 (CYP2C19) small molecule antagonists: luciferase reporter qHTS assay (AID 1671197); further: nearly all actives have a fitted effect of over 65% in size; further: potency means the concentration at half of the fitted maximal effect
Outline: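 Enzyme-substrate mix with proluciferin substrate (P450-Glo CYP2C19 system) preincubated with compounds 10 min at room temperature; NADPH regeneration solution added, 37C for 1 h; detection reagent stops reaction, luminescence read after 20 min. Ketoconazole positive control.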

[9] = molecular target: Voltage-gated inwardly rectifying potassium channel KCNH2 (Homo sapiens) (UniProt Q12809); assay: Human Ether-a-go-go-Related Gene (hERG) channel small molecule antagonists: fluorescence cell-based qHTS assay (AID 1671200); further: nearly all actives have a fitted effect of over 50% in size; further: potency means the concentration at half of the fitted maximal effect
Outline: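 Channel function was assessed by thallium flux. Cells seeded the previous day and kept at 37 C took up FluxOR II dye over 1 h in the dark at room temperature, then sat another 10 min before stimulation.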

[10] = molecular target: Nuclear receptor subfamily 1 group I member 2 (Homo sapiens) (UniProt O75469); assay: Human pregnane X receptor (PXR) small molecule agonists, qHTS assay (AID 1346982); further: nearly all actives have a fitted effect of over 35% in size; further: potency means the concentration at half of the fitted maximal effect
Outline: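 Stable HepG2 line reporting PXR-mediated CYP3A4 expression via luciferase. Treatment: 24 hr with compounds in DMSO at 37 C. Detection: ONE-Glo luminescence.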

[11] = molecular target: Cytochrome P450 2C9 (Homo sapiens) (UniProt P11712); assay: Cytochrome P450 Family 2 Subfamily C Member 9 (CYP2C9) small molecule antagonists: luciferase reporter qHTS assay (AID 1671198); further: nearly all actives have a fitted effect of over 50% in size; further: potency means the concentration at half of the fitted maximal effect
Outline: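 Enzyme-substrate mix preincubated with compound 10 min at room temperature; reaction started with NADPH regeneration solution, 1 h 37C. Luminescent luciferin product read after 20 min detection reagent.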

[12] = molecular target: Cytochrome P450 1A2 (Homo sapiens) (UniProt P05177); assay: Cytochrome P450 Family 1 Subfamily A Member 2 (CYP1A2) small molecule antagonists: luciferase reporter qHTS assay (AID 1671199); further: nearly all actives have a fitted effect of over 50% in size; further: potency means the concentration at half of the fitted maximal effect
Outline: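 Read-out is luminescence from luciferin detection reagent (20 min) proportional to CYP1A2 activity; compounds in DMSO preincubated 10 min with enzyme and proluciferin substrate, then NADPH regeneration solution, 1 h, room temperature.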

[13] = molecular target: Cytochrome P450 3A4 (Homo sapiens) (UniProt P08684); assay: Cytochrome P450 Family 3 Subfamily A Member 4 (CYP3A4) small molecule antagonists: luciferase reporter qHTS assay (AID 1671201); further: nearly all actives have a fitted effect of over 50% in size; further: potency means the concentration at half of the fitted maximal effect
Outline: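 Compounds in DMSO were pin-transferred onto CYP3A4 enzyme-substrate mix and held 10 min at room temperature. NADPH regenerating solution started the reaction for 1 h; luciferin detection reagent stopped it, and luminescence was read after 20 min.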

[14] = molecular target: Acetylcholinesterase (Homo sapiens) (UniProt P22303); assay: Acetylcholinesterase (AChE) small molecule antagonists: enzyme-based qHTS assay (AID 1347397; calls by dose curve; further: nearly all actives have a fitted effect of over 55% in size); details: Potency: AChE enzyme activity inhibition; outcome: AChE enzyme activity inhibition
Outline: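 First, recombinant human AChE (50 mU/mL as dispensed) received test compound or DMSO. Second, plates stood 30 min at room temperature. Third, DTNB and acetylthiocholine were added, followed by 10 min at room temperature and colorimetric detection.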

[15] = molecular target: Nuclear receptor subfamily 1 group I member 2 (Rattus norvegicus) (UniProt Q9R1A7); assay: Rat pregnane X receptor (rPXR) activation by small molecules, qHTS assay (AID 1346983); details: rPXR luciferase reporter cells, One-Glo luminescence, 24 h; active compounds read high; further: nearly all actives have a fitted effect of over 20% in size
Outline: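 Luminescent readout (One-Glo luciferase, 30 min room temperature) followed 24 hr compound treatment at 37 C of rPXR cells plated 2,000 per well and preincubated 5hr; qHTS format with compounds delivered in DMSO.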

[16] = molecular target: Nuclear receptor subfamily 1 group I member 2 (Homo sapiens) (UniProt O75469); assay: CYP3A4 induction through human pregnane X receptor (PXR) by small molecules, qHTS assay (AID 1346984); further: nearly all actives have a fitted effect of over 40% in size
Outline: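 After 24 h at 37C with compound, DPX-2 cells (HepG2, co-transfected PXR response element and CYP3A4 promoter-luciferase) got 3uM final P450-Glo Luciferin-IPA for 3 h; One-Glo luminescence followed.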

[17] = molecular target: Nuclear receptor subfamily 1 group I member 2 (Homo sapiens) (UniProt O75469); assay: Human pregnane X receptor (PXR) activation by small molecules, qHTS assay (AID 1346985); further: nearly all actives have a fitted effect of over 40% in size
Outline: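 DPX-2 cells (HepG2 co-transfected with a PXR response element and a CYP3A4-promoter luciferase construct) were seeded at 2,000 per well, rested 5 hr at 37C, then exposed to DMSO-dissolved compounds for 24 hr. Activation was read as luciferase luminescence.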

[18] = molecular target: Cytochrome P450 2D6 (Homo sapiens) (UniProt P10635); assay: Cytochrome P450 Family 2 Subfamily D Member 6 (CYP2D6) small molecule antagonists: luciferase reporter qHTS assay (AID 1671196); further: nearly all actives have a fitted effect of over 50% in size; further: potency means the concentration at half of the fitted maximal effect
Outline: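 Chemicals tested for interference with CYP2D6 activity; proluciferin substrate, NADPH regeneration, 1 h at room temperature, luminescent detection.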

Sequence of Acetylcholinesterase (Homo sapiens) (P22303 whole entry, looked up): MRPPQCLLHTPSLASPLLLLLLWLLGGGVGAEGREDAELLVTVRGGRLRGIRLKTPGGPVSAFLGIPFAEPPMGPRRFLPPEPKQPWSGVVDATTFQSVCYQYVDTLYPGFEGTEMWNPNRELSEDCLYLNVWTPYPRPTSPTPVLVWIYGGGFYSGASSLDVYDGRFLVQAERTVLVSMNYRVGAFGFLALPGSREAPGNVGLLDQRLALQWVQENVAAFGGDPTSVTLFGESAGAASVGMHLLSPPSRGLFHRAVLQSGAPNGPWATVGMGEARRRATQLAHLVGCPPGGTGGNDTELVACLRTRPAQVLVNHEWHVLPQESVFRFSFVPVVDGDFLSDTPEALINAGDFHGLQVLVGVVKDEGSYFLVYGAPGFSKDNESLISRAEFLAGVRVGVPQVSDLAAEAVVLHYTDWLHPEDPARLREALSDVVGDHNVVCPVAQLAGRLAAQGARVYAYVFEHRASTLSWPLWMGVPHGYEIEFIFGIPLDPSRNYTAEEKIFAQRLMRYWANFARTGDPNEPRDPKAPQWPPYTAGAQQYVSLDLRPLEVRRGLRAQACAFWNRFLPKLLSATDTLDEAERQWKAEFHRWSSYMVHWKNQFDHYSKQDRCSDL
Sequence of Cytochrome P450 1A2 (Homo sapiens) (P05177 whole entry, looked up): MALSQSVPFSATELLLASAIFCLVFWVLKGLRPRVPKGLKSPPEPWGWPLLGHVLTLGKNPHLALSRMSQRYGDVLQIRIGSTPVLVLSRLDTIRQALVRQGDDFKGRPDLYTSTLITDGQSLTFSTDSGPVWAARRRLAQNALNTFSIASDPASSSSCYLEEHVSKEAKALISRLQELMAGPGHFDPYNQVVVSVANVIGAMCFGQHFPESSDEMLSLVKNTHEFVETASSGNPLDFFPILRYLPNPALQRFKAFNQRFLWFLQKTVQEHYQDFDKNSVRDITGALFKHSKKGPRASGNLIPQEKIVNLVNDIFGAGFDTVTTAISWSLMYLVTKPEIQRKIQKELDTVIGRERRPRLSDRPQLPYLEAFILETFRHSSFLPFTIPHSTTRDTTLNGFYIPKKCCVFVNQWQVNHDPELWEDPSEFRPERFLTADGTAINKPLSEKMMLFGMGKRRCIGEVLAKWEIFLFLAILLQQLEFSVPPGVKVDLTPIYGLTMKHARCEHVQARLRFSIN
Sequence of Voltage-gated inwardly rectifying potassium channel KCNH2 (Homo sapiens) (Q12809 whole entry, looked up): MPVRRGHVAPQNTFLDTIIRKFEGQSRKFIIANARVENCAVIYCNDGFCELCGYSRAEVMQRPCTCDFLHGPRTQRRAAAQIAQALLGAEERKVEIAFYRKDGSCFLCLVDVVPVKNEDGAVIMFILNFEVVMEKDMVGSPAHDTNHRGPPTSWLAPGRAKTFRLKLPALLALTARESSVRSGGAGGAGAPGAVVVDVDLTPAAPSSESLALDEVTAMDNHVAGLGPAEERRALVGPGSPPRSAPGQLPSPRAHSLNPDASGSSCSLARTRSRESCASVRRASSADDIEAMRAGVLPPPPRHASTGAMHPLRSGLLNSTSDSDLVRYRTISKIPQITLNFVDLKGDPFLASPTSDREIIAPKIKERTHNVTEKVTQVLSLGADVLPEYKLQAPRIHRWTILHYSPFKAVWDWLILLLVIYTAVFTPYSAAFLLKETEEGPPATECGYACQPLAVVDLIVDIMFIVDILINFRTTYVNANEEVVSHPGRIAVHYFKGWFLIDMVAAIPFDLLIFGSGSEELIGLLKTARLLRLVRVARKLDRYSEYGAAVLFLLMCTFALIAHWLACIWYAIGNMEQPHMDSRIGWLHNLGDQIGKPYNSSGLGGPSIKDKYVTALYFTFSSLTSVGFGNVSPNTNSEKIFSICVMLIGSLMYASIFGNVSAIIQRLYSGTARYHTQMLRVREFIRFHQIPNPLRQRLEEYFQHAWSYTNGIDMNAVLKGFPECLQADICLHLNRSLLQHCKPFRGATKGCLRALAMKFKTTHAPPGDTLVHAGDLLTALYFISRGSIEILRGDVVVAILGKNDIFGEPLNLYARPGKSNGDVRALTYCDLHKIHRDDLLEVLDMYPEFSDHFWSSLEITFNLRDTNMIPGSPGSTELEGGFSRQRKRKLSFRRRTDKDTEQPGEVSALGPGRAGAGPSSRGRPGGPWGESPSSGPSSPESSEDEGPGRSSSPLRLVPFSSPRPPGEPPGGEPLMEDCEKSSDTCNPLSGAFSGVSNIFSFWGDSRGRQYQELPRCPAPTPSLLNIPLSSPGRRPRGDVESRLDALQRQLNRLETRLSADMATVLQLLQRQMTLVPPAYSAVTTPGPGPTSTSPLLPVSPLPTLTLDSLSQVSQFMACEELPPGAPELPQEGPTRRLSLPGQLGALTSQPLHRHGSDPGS
Sequence of Cytochrome P450 2C19 (Homo sapiens) (P33261 whole entry, looked up): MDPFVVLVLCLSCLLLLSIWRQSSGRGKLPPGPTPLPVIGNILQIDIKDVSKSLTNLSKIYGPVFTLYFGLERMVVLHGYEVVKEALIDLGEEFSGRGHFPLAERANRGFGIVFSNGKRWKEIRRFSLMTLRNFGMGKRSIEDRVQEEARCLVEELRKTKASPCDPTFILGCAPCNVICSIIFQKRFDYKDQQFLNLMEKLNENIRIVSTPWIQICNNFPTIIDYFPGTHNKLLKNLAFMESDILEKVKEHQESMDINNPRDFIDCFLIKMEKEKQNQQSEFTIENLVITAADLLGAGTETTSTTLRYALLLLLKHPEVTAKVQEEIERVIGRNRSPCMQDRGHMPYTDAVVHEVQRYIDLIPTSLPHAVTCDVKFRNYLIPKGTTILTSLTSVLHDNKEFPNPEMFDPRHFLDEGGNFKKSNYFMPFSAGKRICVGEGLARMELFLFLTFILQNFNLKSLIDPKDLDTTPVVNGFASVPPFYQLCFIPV
Sequence of Cytochrome P450 2D6 (Homo sapiens) (P10635 whole entry, looked up): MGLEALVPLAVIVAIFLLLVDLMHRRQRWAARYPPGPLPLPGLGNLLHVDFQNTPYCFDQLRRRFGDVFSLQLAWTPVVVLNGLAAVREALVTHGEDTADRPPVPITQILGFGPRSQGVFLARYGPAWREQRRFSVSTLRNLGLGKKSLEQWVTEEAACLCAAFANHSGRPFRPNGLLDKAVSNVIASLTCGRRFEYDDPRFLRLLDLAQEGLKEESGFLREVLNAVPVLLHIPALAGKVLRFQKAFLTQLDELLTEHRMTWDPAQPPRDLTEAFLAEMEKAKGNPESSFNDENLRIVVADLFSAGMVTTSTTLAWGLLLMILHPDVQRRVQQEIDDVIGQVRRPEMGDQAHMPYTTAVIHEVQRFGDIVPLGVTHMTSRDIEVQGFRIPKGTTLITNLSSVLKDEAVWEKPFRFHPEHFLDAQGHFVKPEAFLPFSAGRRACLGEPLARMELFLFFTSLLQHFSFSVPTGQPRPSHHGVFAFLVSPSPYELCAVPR
Sequence of Nuclear receptor subfamily 1 group I member 2 (Homo sapiens) (O75469 whole entry, looked up): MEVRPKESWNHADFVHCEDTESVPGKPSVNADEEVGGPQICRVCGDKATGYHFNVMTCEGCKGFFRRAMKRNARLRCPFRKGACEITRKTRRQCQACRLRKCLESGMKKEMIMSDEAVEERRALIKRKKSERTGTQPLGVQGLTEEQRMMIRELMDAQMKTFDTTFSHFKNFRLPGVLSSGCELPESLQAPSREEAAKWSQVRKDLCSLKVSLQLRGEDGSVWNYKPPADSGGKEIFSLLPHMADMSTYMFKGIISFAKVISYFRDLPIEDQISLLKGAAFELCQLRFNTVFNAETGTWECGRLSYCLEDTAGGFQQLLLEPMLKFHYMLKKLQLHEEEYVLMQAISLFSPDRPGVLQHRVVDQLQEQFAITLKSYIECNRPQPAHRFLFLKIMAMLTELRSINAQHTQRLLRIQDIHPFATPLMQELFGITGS
Sequence of Cytochrome P450 2C9 (Homo sapiens) (P11712 whole entry, looked up): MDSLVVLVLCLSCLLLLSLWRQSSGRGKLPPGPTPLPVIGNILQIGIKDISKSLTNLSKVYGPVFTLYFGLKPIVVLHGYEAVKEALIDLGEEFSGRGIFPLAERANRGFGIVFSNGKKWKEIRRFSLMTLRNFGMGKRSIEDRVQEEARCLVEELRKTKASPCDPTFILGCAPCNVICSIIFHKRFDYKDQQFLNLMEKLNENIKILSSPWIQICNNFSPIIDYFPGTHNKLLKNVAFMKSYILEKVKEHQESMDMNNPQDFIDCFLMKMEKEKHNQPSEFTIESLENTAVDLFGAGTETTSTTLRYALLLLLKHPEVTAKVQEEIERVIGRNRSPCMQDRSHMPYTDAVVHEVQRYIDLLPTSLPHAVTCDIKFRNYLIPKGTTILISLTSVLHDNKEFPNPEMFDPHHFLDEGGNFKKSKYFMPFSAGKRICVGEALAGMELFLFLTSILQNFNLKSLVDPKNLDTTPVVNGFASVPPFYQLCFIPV
Sequence of Cytochrome P450 3A4 (Homo sapiens) (P08684 whole entry, looked up): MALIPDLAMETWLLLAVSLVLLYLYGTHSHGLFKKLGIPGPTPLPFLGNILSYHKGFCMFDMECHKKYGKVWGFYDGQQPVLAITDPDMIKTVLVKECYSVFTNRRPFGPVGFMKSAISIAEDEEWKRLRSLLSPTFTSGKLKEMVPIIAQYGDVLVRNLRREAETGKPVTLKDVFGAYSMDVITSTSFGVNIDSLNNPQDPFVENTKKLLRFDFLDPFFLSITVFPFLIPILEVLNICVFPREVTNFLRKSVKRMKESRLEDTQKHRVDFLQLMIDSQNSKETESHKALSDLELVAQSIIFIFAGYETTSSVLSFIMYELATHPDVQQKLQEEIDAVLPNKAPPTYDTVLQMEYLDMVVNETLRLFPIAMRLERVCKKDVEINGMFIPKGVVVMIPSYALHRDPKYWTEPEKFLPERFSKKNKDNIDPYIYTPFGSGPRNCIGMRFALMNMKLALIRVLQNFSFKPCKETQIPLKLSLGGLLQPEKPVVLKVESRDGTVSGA

Structure (SMILES) | Potency [1] | Potency [2] | Potency [3] | Potency [4] | Potency [5] | Potency [6] | Potency [7] | Potency [8] | Potency [9] | Potency [10] | Potency [11] | Potency [12] | Potency [13] | Potency [14] | max activation [15] [%] | outcome [16] | Potency [17] | Potency [18]
CCc1ccccc1N | inactive | inactive | inactive | inactive | inactive | inactive | inactive | 89.4 µM (active) | inactive |  |  |  |  |  |  |  |  | 
CCC1(CCC(C)C)C(=O)NC(=O)NC1=O | inactive | inactive | inactive | inactive | inactive | inactive | inactive |  | inactive | inactive |  |  |  |  |  |  |  | 
Cc1nc2ccccc2c(=O)n1-c1ccccc1Cl |  | 26.7 µM (active) | inactive | 26.7 µM (active) | inactive | inactive | inactive | 2.77 µM (active) | inactive | 21.2 µM (active) | 39.1 µM (active) | inactive | inactive |  |  |  |  | 
CCCBr | inactive | inactive | inactive | inactive | inactive | inactive | inactive |  | inactive | inactive | inactive |  |  | inactive |  |  |  | 
O=CC=O |  | inactive | inactive | inactive | inactive | inactive | inactive | inactive | inactive | inactive | inactive | inactive | inactive | inactive | -4.84 | inactive | inactive | inactive
CC(Cc1ccccc1)NCc1ccccc1Cl (stereo not given) | inactive | inactive | inactive | inactive | inactive | inactive | inactive |  | inactive |  | inactive | 15.5 µM (active) |  | inactive |  | inactive | inactive | 
CC(C)(C)NCC(O)c1cc(Cl)c(N)c(C(F)(F)F)c1 (stereo not given) | inactive |  | inactive |  | inactive | inactive | inactive |  | inactive | inactive | inactive | inactive | inactive | inactive | 8.47 | inactive | inactive | 15.5 µM (active)
C=CCOC(=O)C(C)(C)OC(=O)c1cc(-n2c(=O)cc(C(F)(F)F)n(C)c2=O)ccc1Cl | inactive |  | inactive | inactive | inactive | inactive | inactive |  | inactive |  | 15.6 µM (active) |  | 553 nM (active) | inactive |  |  |  | 27.7 µM (active)
C[Si](Cn1cncn1)(c1ccc(F)cc1)c1ccc(F)cc1 | inactive |  | inactive |  | inactive | inactive | inactive | 58.3 nM (active) and 39.9 nM (active) | 45.1 µM (active) | 31.6 µM (active) and 15.4 µM (active) | 1.84 µM (active) and 2 µM (active) | 32.8 µM (active) and 20 µM (active) | 104 nM (active) and 126 nM (active) | inactive |  |  |  | 26 µM (active) and 31.7 µM (active)
O=C(NCNC(=O)NC1C(=O)NC(=O)N1CO)NC1C(=O)NC(=O)N1CO (stereo not given) | inactive | inactive | inactive | inactive |  |  |  |  | inactive |  |  |  |  |  |  |  |  | 
